Reference: ChEMBL document CHEMBL4513216, “Probing the Open Global Health Chemical Diversity Library for Multistage-Active Starting Points for Next-Generation Antimalarials” (ACS Infect Dis, 2020)
Among all 69,000 compounds or so, about 8,600 (12%) showed an effect of 50% or more. The full list was thinned out, with strong results kept by preference.

These compounds were tested on Plasmodium berghei (assay: Screen against P. berghei liver stage (PbLuc), transformed with Luciferase, at 10uM). Details: tested at 10 uM.
Assay type: functional, HepG2

SMILES	INHIBITION [%]
Cc1nccc(C2CCCN(C(=O)c3cncnc3)C2)n1 (centres undefined)	-38.3
CCC(NC(=O)c1nn(C)cc1C(=O)O)c1ccccc1 (centres undefined)	15.9
Cc1n[nH]c(C)c1C1CCCN1C(=O)Cc1cccc(F)c1 (centres undefined)	40.2
CCn1cc(CN2CCN(C(=O)N3CCOCC3)CC2)cn1	43.4
Cc1c(S(=O)(=O)N(CCc2ccccc2)Cc2ccn(C)n2)cnn1C	41.9
Cc1n[nH]c(C)c1CC(=O)NCCc1ccccc1	52.5
Cc1ccc2c(n1)N(C)CCN(Cc1ccco1)C2	3.88
COCCSCC(=O)NCc1ccc(N(C)C)nc1	43.5
Cc1ccc(C2(CN3CCN(Cc4cncn4C)CC3)CC2)cc1	-32.7
Cc1nn(C)c(Cl)c1C1CCCN1C(=O)c1csnn1 (centres undefined)	10
c1ccc(Cc2cncc(C3CCCN3C3CCOCC3)n2)cc1 (centres undefined)	10.175
O=C(NCC1CC1)C1CSCN1S(=O)(=O)c1ccccc1F (centres undefined)	26.6
CC(=O)N1CCC(n2ccc(-c3cnc(N4CCOCC4)nc3)n2)CC1	17.4
O=S(=O)(CCCN1CCCCC1Cn1cncn1)c1ccccc1 (centres undefined)	-29.8
Cc1cc(C(=O)NCC(C)N2CCc3ccccc32)on1 (centres undefined)	-25.9
Cc1ncsc1CN1CC[C@H]2OCC[C@@]2(C(=O)NC2CC2)C1	-45.5
Cc1nc2cc(OCc3nc(C(=O)NC(CO)CO)co3)ccc2s1	29.4
O=C(NCc1ccc(N2CC=CC2)cc1)Nc1nnc(C2CC2)s1	3.87
CCc1nnc2ccc(N3CCN(S(=O)(=O)c4ccc(Cl)s4)CC3)nn12	32.3
CCC1CN(CC(=O)Nc2sccc2C#N)CCO1 (centres undefined)	17
CSCCC(=O)N1CC[C@@H](N2CCN(c3ccccc3F)CC2)[C@H](O)C1	48.9
Cc1cc(C)n(CC2CN(Cc3noc(C)n3)CCO2)n1 (centres undefined)	5.7
CC(C)N1[C@H](Cn2cccn2)C[C@@H]2CN(C3CCOCC3)CC[C@@H]21	33

SMILES	INHIBITION [%]
CCCN1CCC2(CC1)CN(C(=O)c1cccnc1)c1ccc(F)cc12	26.7
Cc1cc(C[C@@H]2CCC[C@H]2NCc2ccc(C(F)(F)F)cc2)on1	41.2
CC(=O)N1CCSCC1c1ccc(C)o1 (centres undefined)	-13.8
Cc1cnn(CC2CCCCN2CC(=O)Nc2nc(C)cs2)c1 (centres undefined)	33.8
Cc1ccc(S(=O)(=O)N2C[C@H]3C[C@H](NC(=O)C(C)C)[C@H]3C2)cc1	19.6
Cc1noc(C)c1CC(=O)NCc1ccnc(OCC(F)(F)F)c1	-9.535
Cc1nn(CC(=O)N2CCN(Cc3cn(C)nc3C)CC2)cc1Br	51
N#Cc1cccc(NC(=O)N[C@H](CO)Cc2ccc(O)cc2)c1	60.9
Cc1ccccc1[C@@H]1CN(Cc2ccc(C(F)(F)F)nc2)C[C@H]1C(=O)O	59.7
c1cnc(N2CC[C@@H]3CN(Cc4ccncc4)CCO[C@@H]3C2)nc1	-33
Cc1cc(CNC(=O)Cc2cccs2)ccc1S(C)(=O)=O	-3.68
CN(Cc1nnc(C2CC2)n1C)C1CCN(Cc2ccccc2F)C1 (centres undefined)	-3.19
CCOC1CC2(CCN(Cc3cccn3C)CC2)C1	29
COc1cc(C2c3c(n[nH]c3C)N=C3COC(=O)C32)cc2c1OCO2 (centres undefined)	58.1
Cc1ccc2nc(-c3cnc(N)nc3)c(C)c(C(=O)N(C)C)c2c1	50.5
COC(=O)c1cccc(S(=O)(=O)NCc2cccnc2N(C)C)c1	13.3
Cc1noc(C)c1CN1CCC2(CC1)CCN(C(=O)c1cscn1)C2	40.8
CCc1ccsc1C(=O)N1CCCN(Cc2nccn2CC)CC1	30.65
Cc1ccccc1S(=O)(=O)N[C@@H]1CC[C@@H](N2CCNC(=O)C2)[C@@H]1O	6.65
Cc1cc(CN[C@H](C(N)=O)[C@@H](C)O)c(C)s1	38.7
O=C(c1cccnc1SCc1ccccc1)N1CC[C@@H](O)C1	-34
Cn1ccnc1CN1CCC2(CC1)CC(N1CCCC1)c1ccccc12 (centres undefined)	24.6
CCN(CC)CC(=O)N1CCN(CCCc2ccncc2)CC1	66.5

SMILES	INHIBITION [%]
CCOCCNC(=O)c1cccc(S(=O)(=O)NC[C@@H]2C[C@H](F)CN2)c1	-3.87
CCc1cnc(C(C)NC(=O)N2CCCN(CC(F)F)CC2)s1 (centres undefined)	-37.8
CCOC(=O)Cn1ccc(O)c(Cc2ccc(Cl)cc2Cl)c1=O	1.95
Cc1ccoc1C(=O)N1Cc2c(CN3CCCCC3)nn(C)c2C1	3.69
COc1ccc(C)cc1-n1cnnc1CC1CCNCC1	64.6
CCn1nc(C)cc1C(=O)N1CCC(Nc2ccc(C)nn2)CC1	57.7
O=C(c1ccccc1)N1CCC[C@]2(C[C@@H](Oc3ncccc3F)CO2)C1	5.96
O=c1[nH]c(-c2ccccn2)nc2c1CCN(Cc1cccc(O)c1)C2	11.1
O=C(Cn1ccc2ccc(F)cc21)NCc1ccc(C(=O)O)cc1	6
CC(C)OCc1ccc(CNc2cncc(-n3cccn3)n2)cc1	80.6
CCn1cc(CN2CCCC(c3[nH]ncc3-c3ccc(C)cc3)C2)cn1 (centres undefined)	70.9
COCCCSc1ccc(NCc2cscn2)cc1	26.9
OC(CN1CCN(Cc2cc(F)cc(F)c2)CC1)C1CC1 (centres undefined)	5.85
CCOc1cncc(N2CCN(c3ccccc3F)CC2)n1	3.77
Fc1cccc(F)c1Cn1c(C2CCNCC2)cc2cccnc21	54.9
COc1ccc2c(ccn2CC(=O)Nc2n[nH]c(CC(C)C)n2)c1	16
CCCc1noc(C[S+]([O-])CC(=O)NCc2ccccc2)n1 (centres undefined)	23.2
COc1ccc(CN2CCC3(CC2)CC(c2cccnc2)CO3)cc1 (centres undefined)	15.4
CCN(C)c1nccc(N2CCN[C@H]3CS(=O)(=O)C[C@H]32)n1	40.9
O=C(CN1CCC(c2ccccc2)C1)NCC(F)(F)F (centres undefined)	37.8
Cn1cc(CN2CCCC23CCN(Cc2nccn2C)CC3)cn1	8.67
Cc1nnc(-c2cccc(N3CCC(NC(C)CC(C)C)CC3)c2)s1 (centres undefined)	62.4
COCCOCCNC(=O)c1cccc(Cn2nc(C)cc2C)c1	26.6
